We go through 24 compounds from ChEMBL document CHEMBL4296182, “CO-ADD screening of NIH NCI Diversity Set V”.

For one assay, the system named is Staphylococcus aureus. The assay can be described thus: Antibacterial activity against Staphylococcus aureus MRSA ATCC 43300 (CO-ADD:GP_020); MIC in CAMBH media using NBS plates, by Resazurin F(560/590). The format is functional. Particulars: Concentration 20 uM, ASSAY_TEST Inhibition of Bacterial Growth, detection method Resazurin, Fluorescence (ex560/em590), MEDIA CAMHB, plate type 384well, CORNING #3640, time 18 hr. For orientation: Resazurin is reduced to fluorescent resorufin, in cell work by metabolically active cells.

Another assay deals with Acinetobacter baumannii. The assay can be described thus: Antibacterial activity against Acinetobacter baumannii ATCC 19606 (CO-ADD:GN_034); MIC in CAMBH media using NBS plates, by Resazurin F(560/590). The assay is classed as functional. Particulars: Concentration 20 uM, ASSAY_TEST Inhibition of Bacterial Growth, detection method Resazurin, Fluorescence (ex560/em590), MEDIA CAMHB, plate type 384well, CORNING #3640, time 18 hr.

The next assay deals with Escherichia coli. Briefly: Antibacterial activity against Escherichia coli ATCC 25922 (CO-ADD:GN_001); MIC in CAMBH media using NBS plates, by Resazurin F(560/590). The format is functional. The conditions noted are these: Concentration 20 uM, ASSAY_TEST Inhibition of Bacterial Growth, detection method Resazurin, Fluorescence (ex560/em590), MEDIA CAMHB, plate type 384well, CORNING #3640, time 18 hr.

In another assay the test system is Klebsiella pneumoniae. The conditions noted are these: Concentration 20 uM; ASSAY_TEST Inhibition of Bacterial Growth; detection method Absorption (OD600); MEDIA CAMHB; plate type 384well; NBS; CORNING #3640; time 18 hr.
The next assay concerns Candida albicans. The conditions noted are these: 20 µM.
In another assay the test system is Cryptococcus neoformans. The conditions noted are these: Concentration 20 uM; ASSAY_TEST Inhibition of Fungal Growth; detection method Resazurin; Absorption (OD600-OD570); plate type 384well; NBS; CORNING #3640.

For part of these data: Measured potencies and affinities stand elsewhere.

On to `O=C(O)/C=C/C(=O)N1Cc2cc3ccccc3nc2C1`, for which the Inhibition with Staphylococcus aureus is 3.21%; in the assay on Acinetobacter baumannii, -0.11%; with Escherichia coli, -4.23%; in the assay on Klebsiella pneumoniae, 9.8%; with Candida albicans, 1.99%; with Cryptococcus neoformans it was -3.38%.
Turning to `O=C(NCc1ccco1)Nc1cccc([N+](=O)[O-])c1`, the Inhibition in the assay with Staphylococcus aureus is 14.39%; in the assay on Acinetobacter baumannii it was 8.34%; with Escherichia coli, -1.12%; with Klebsiella pneumoniae it was 10.94%; in the assay on Candida albicans, 3.5%; in the assay on Cryptococcus neoformans it was -10.49%.
Turning to `ON=C(NCc1ccccc1)c1ccccc1`, the Inhibition in the assay on Staphylococcus aureus is -15.15%; in the assay on Acinetobacter baumannii it was 6.48%; in the assay on Escherichia coli, -18.65%; in the assay with Klebsiella pneumoniae, 2.92%; in the assay on Candida albicans, -0.43%; in the assay on Cryptococcus neoformans it was 19.05%.
Turning to `Cc1nc([N+](=O)[O-])cn1-c1nc2ccccn2c1[N+](=O)[O-]`, the Inhibition with Staphylococcus aureus is 12.97%; with Acinetobacter baumannii it was -5.05%; in the assay on Escherichia coli it was 12.78%; in the assay with Klebsiella pneumoniae, 11.88%; in the assay on Candida albicans, 4.75%; in the assay on Cryptococcus neoformans, -6.88%.
As for `COC(=O)Nc1csc2c1NC(=O)CCCC2`, the Inhibition in the assay with Staphylococcus aureus was 9.05%; in the assay on Acinetobacter baumannii, -9.14%; with Escherichia coli, 10.25%; with Klebsiella pneumoniae it was 10.74%; with Candida albicans, 1.85%; in the assay on Cryptococcus neoformans it was -7.13%.
Consider `COc1ccc2c3c([nH]c2c1)[C@H]1C[C@H]2[C@H](C[C@@H](O)[C@H](OC)[C@H]2CO)CN1CC3`, for which the Inhibition with Staphylococcus aureus was 17.92%; in the assay with Acinetobacter baumannii it was 7.85%; in the assay on Escherichia coli it was -1.49%; in the assay on Klebsiella pneumoniae, 7.11%; in the assay with Candida albicans, -0.63%; in the assay on Cryptococcus neoformans, -8.29%.
As for `NS(=O)(=O)c1ccc(Nc2ccccc2)c([N+](=O)[O-])c1`, the Inhibition in the assay with Staphylococcus aureus was 4.64%; with Acinetobacter baumannii it was 12.63%; in the assay on Escherichia coli it was -4.87%; in the assay on Klebsiella pneumoniae it was 9.32%; with Candida albicans it was 7.16%; with Cryptococcus neoformans it was -1%.
In the case of `CS(=O)(=O)O.Cc1cc2c(cc1[N+](=O)[O-])NC(CNC(C)C)CC2` (centres undefined), the Inhibition in the assay with Staphylococcus aureus is 12.97%; with Acinetobacter baumannii, 12.49%; in the assay with Escherichia coli it was 3.18%; with Klebsiella pneumoniae, 6.82%; with Candida albicans it was -0.29%; in the assay on Cryptococcus neoformans it was -5.85%.
As to `OCC1CCCC(n2cnc3c(S)ncnc32)O1` (centres undefined), the Inhibition is 9.66% with Staphylococcus aureus; 5.96% in the assay on Acinetobacter baumannii; 6.02% in the assay on Escherichia coli; 14.91% in the assay on Klebsiella pneumoniae; 14% with Candida albicans; -13.51% in the assay on Cryptococcus neoformans.
With `CC(C)C(=O)Nc1cccnc1`, the Inhibition with Staphylococcus aureus was -3.96%; in the assay on Acinetobacter baumannii, -12.43%; with Escherichia coli, 9.68%; in the assay with Klebsiella pneumoniae, 6.6%; with Candida albicans, 0.24%; in the assay on Cryptococcus neoformans it was 8.85%.
`OCC(O)C1OCOC(C(O)CO)C1O` (centres undefined): the Inhibition in the assay with Staphylococcus aureus is 14.61%; in the assay with Acinetobacter baumannii, -8.42%; in the assay on Escherichia coli it was 9.4%; with Klebsiella pneumoniae, 8.21%; with Candida albicans, 0.45%; with Cryptococcus neoformans it was -5.49%.
In the case of `Cc1nc2ccnn2c(O)c1CCc1ccccc1`, the Inhibition in the assay with Staphylococcus aureus was 8.7%; in the assay on Acinetobacter baumannii, -8.36%; in the assay with Escherichia coli, 1.1%; in the assay with Klebsiella pneumoniae, 10.44%; in the assay on Candida albicans, 5.45%; with Cryptococcus neoformans, -6.6%.
For the compound `Nc1c(Cl)cc(S(N)(=O)=O)cc1S(N)(=O)=O`, the Inhibition with Staphylococcus aureus was 4.27%; in the assay on Acinetobacter baumannii it was 9.37%; in the assay on Escherichia coli it was 1.27%; in the assay with Klebsiella pneumoniae, 26.17%; with Candida albicans, 17.5%; in the assay with Cryptococcus neoformans it was -1.7%.
Take `c1ccc(Nc2cccc3c(Nc4ccccc4)cccc23)cc1`: the Inhibition in the assay on Staphylococcus aureus was -4.86%; in the assay on Acinetobacter baumannii, -14.93%; in the assay on Escherichia coli it was 9.5%; with Klebsiella pneumoniae, 12.7%; in the assay on Candida albicans, -0.47%; in the assay on Cryptococcus neoformans, -1.96%.
As for `Cn1c(=O)c2nc(SCc3ccccn3)[nH]c2n(C)c1=S`, the Inhibition in the assay on Staphylococcus aureus is 8.4%; with Acinetobacter baumannii, 9.84%; with Escherichia coli, -0.48%; with Klebsiella pneumoniae it was 14.94%; with Candida albicans, 0.94%; with Cryptococcus neoformans, -2.39%.
As to `COc1cc2c(cc1OC)C(/C=C/c1ccco1)=NCC2.O=S(=O)(O)O`, the Inhibition with Staphylococcus aureus is 23.97%; in the assay on Acinetobacter baumannii, 13.38%; in the assay with Escherichia coli it was 7.22%; with Klebsiella pneumoniae it was 11.02%; in the assay with Candida albicans, -0.93%; in the assay with Cryptococcus neoformans, -6.67%.
On to `CCCNC(=O)c1ccc(S(N)(=O)=O)cc1`, for which the Inhibition with Staphylococcus aureus is 24.95%; with Acinetobacter baumannii, -15.44%; in the assay with Escherichia coli, 7.13%; in the assay with Klebsiella pneumoniae, 13.6%; in the assay with Candida albicans it was -0.57%; in the assay on Cryptococcus neoformans it was -5.61%.
For the compound `CCN(CC)CCNC(=O)c1ccc(NCN2C(=O)NC(c3ccccc3)(c3ccccc3)C2=O)cc1`, the Inhibition with Staphylococcus aureus is 12.78%; with Acinetobacter baumannii, -11.12%; with Escherichia coli, 11.42%; in the assay with Klebsiella pneumoniae, 8.03%; with Candida albicans, 1.74%; in the assay with Cryptococcus neoformans it was -3.88%.
For the compound `O=C(C(=O)c1cccnc1)c1cccnc1`, the Inhibition is 7.87% in the assay with Staphylococcus aureus; -9.17% in the assay with Acinetobacter baumannii; 12.61% in the assay on Escherichia coli; 6.86% in the assay with Klebsiella pneumoniae; -0.57% in the assay on Candida albicans; -3.14% with Cryptococcus neoformans.
Consider `COc1cc(OC)c2c(=O)cc(-c3cccnc3)oc2c1`, for which the Inhibition is 13.2% in the assay with Staphylococcus aureus; 11.57% with Acinetobacter baumannii; -0.96% in the assay with Escherichia coli; 9.22% in the assay with Klebsiella pneumoniae; 2.37% in the assay on Candida albicans; -8.93% in the assay with Cryptococcus neoformans.
Regarding `CC(C)Cc1nnc(N)s1`, the Inhibition in the assay on Staphylococcus aureus is 5.28%; in the assay with Acinetobacter baumannii it was -16.63%; in the assay on Escherichia coli, 6.53%; in the assay on Klebsiella pneumoniae, 28.97%; in the assay with Candida albicans, 1.43%; in the assay with Cryptococcus neoformans, -13.23%.
In the case of `CCCCOc1nc2c(c(=O)n(C)c(=O)n2C)n1C`, the Inhibition in the assay on Staphylococcus aureus turned out to be 18.84%; in the assay on Acinetobacter baumannii it was 14.19%; in the assay with Escherichia coli it was 18.86%; in the assay with Klebsiella pneumoniae, 3.58%; in the assay on Candida albicans, 11%; with Cryptococcus neoformans it was 10.8%.
As for `Sc1ncnc2c1cnn2-c1ccccc1`, the Inhibition with Staphylococcus aureus is -0.19%; in the assay with Acinetobacter baumannii, -10.1%; in the assay with Escherichia coli it was 15.12%; in the assay on Klebsiella pneumoniae it was 7.13%; in the assay with Candida albicans, 16.7%; in the assay on Cryptococcus neoformans, 30.67%.
Consider `Cc1cc(-n2cnc3c(O)ncnc32)ccc1N`, for which the Inhibition in the assay on Staphylococcus aureus is 0.18%; with Acinetobacter baumannii it was -17.95%; in the assay on Escherichia coli, 5.61%; in the assay on Klebsiella pneumoniae it was 1.65%; in the assay on Candida albicans, 1.13%; in the assay with Cryptococcus neoformans it was -8.1%.

The term Inhibition denotes the drop in the measured response relative to a control, in per cent.
